Screening results as filed in PubChem.
Most compounds without a hit are left out; they make up all but 4.1% or so of the library.
Peg3 prom inh: Peg3 promoter-driven luciferase inhibitors, primary screen, cell-based, HeLa, luciferase luminescence; HeLa PEG-Prom luciferase reporter, overnight; inhibition, % at 20 µM; hit rate 1.7% among 360,000; AID 588405, 2011;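 active = inhibition of at least 50% at 20 µM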
TWEAK Fn14 block: inhibitors of TWEAK-Fn14 signaling, primary screen, luciferase reporter cells, uHTS. TWEAK-stimulated Fn14 reporter cells, luciferase luminescence, 8 h. hit rate 2% among 360,000. inhibition, % at 10 µM. AID 1159606, 2016; in the data active = inhibition above about 50%
LMP1 NFkB inh: EBV LMP1-driven NF-kappaB luciferase reporter inhibitors, primary screen, cell-based, luminescence, single point | LMP1-induced NF-kappaB luciferase reporter cells | inhibition, % at 12.5 µM | hit rate 0.69% among 350,000 | AID 504558, 2011; in the data active = inhibition above about 41%; inconclusive = no clear call, values can overlap the other calls
TROY signal inh: inhibitors of TROY-driven NF-kB signaling, primary screen, Q293 LMP1-TROYcd cells, NF-kB luciferase, uHTS; Q293 LMP1-TROYcd NF-kB luciferase reporter, 4 h; AID 1347056, 2019; inhibition, % at 10 µM; hit rate 0.98% among 360,000;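 active = compounds whose plate-normalised and pattern-corrected inhibition of the luciferase reporter signal at the single screening dose is 50% or more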
MITF TRPM1 inh: inhibitors of MITF-dependent TRPM1 promoter reporter, primary screen, cell-based, SK-MEL-5, single point, luciferase; SK-MEL-5 TRPM1 promoter luciferase, 24 h; hit rate 0.83% among 330,000; inhibition, % at 12.5 µM; AID 488899, 2010;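 active = mean inhibition across replicates of 60% or more, whatever share of single replicates reaches that level; inconclusive = some that reach 60%, reason not given; inactive = mean inhibition across replicates below 60%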
Shn3 inh set2: reduction of Shn3 3'UTR firefly luciferase signal, primary screen, Schnurri-3 inhibitor project, cell-based, Clone20 osteoblasts, set 2. inhibition, % at 12.5 µM. hit rate 0.52% among 360,000. Clone20 osteoblast Shn3 3'UTR firefly luciferase, 24 h;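 active = mean inhibition of at least 75% with every replicate also reaching 75%; inconclusive = mean inhibition at least 75% but some replicate below; inactive = mean inhibition below 75%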
Each line names hits and unclear results; the compound was inactive in the other large screens; ! = not confirmed by another sample.

COc1cccc(CNCc2ccc(OC)cc2OC)c1	none
Cc1ccsc1/C=N/NC(=O)c1nnn(-c2nonc2N)c1CSc1ccccc1	none
Cc1csc(NC(=O)Cc2coc3cc(C)c(C(C)C)cc23)n1	TROY signal inh 55
COc1ccc2c(c1)[nH]c(=O)c1sc3ccccc3c12	none
O=C(CSc1ccccn1)NC1CCCc2c1cnn2-c1ccccc1F (stereo not drawn)	none (no result: MITF TRPM1 inh)
CC(=O)Nc1cccc(NS(=O)(=O)Cc2ccc(Cl)cc2)c1	none
COc1ccc(Nc2ncnc3sccc23)cc1OC	none (no result: LMP1 NFkB inh)
Nc1nc(Nc2ccccc2)nc(NCc2ccco2)c1[N+](=O)[O-]	none
O=c1c(O)c(-c2ccc(O)c(O)c2)oc2cc(O)cc(O)c12	TWEAK Fn14 block 68, LMP1 NFkB inh 90
COc1ccc(C2(O)CCN(CC(=O)Nc3nc(-c4ccccc4)cs3)CC2)cc1	TWEAK Fn14 block 83
COc1ccc(CN2CCC(C(=O)Nc3ccc(Oc4cccnc4)cc3)CC2)c(C)c1C	Shn3 inh set2 86
CC(=O)c1c(C)[nH]c(C(=O)OCC(=O)Nc2cc(Cl)ccc2[N+](=O)[O-])c1C	TWEAK Fn14 block 88.1, TROY signal inh 69.8
CCOc1ccccc1N1CCN(C(=O)C2CSC3(C)CCC(=O)N23)CC1 (stereo not drawn)	none (no result: MITF TRPM1 inh)
CCN(CC(=O)Nc1cc(S(=O)(=O)N2CCOCC2)ccc1C)Cc1ccccc1	none
Cc1noc(C)c1S(=O)(=O)Nc1ccccc1Oc1ccccc1	none
CCOC(=O)c1nn(-c2ccccc2)cc1O	none
CC1(C)Cc2c(cnn2-c2ccc(F)cc2)C(NC(=O)C2=CC(=O)CC(C)(C)O2)C1 (stereo not drawn)	none (no result: MITF TRPM1 inh)
COc1ccc([N+](=O)[O-])c(S(=O)(=O)c2ccc(Cl)cc2)n1	Peg3 prom inh 104.8, TWEAK Fn14 block 97.2, LMP1 NFkB inh 61.9, TROY signal inh 65.7, MITF TRPM1 inh 70.6, Shn3 inh set2 94.2
CCOC(=O)N1CCN(C2=C(NS(=O)(=O)c3ccccc3)C(=O)c3ccccc3C2=O)CC1	none
CCSc1nnc(NC(=O)CSc2nnc(-c3c[nH]c4ccccc34)n2CC)s1	LMP1 NFkB inh 85
CCCCCOc1ccc(CSC(=N)N)cc1[N+](=O)[O-]	Peg3 prom inh 106.5
CN(C(=O)c1cccc(NC(=O)Cc2cccc(NC(=O)C3CCCN(C(=O)CCc4ccccc4)C3)c2)c1)C1CCC1 (stereo not drawn)	none
O=C1[C@@H](Oc2ccccc2)[C@@H](c2cnc3ccccc3c2)N1c1ccccc1	none
COc1ccc(N2CCCn3c2nc2c3c(=O)n(CCc3ccccc3)c(=O)n2C)cc1	Peg3 prom inh 52
Nc1ccccc1SCC(=O)Nc1ccc2c(c1)OCCO2	TWEAK Fn14 block 68, TROY signal inh 58
COc1cc(Cl)cc(/C=N\NC(=O)c2ccc3c(c2)OCO3)c1O	Shn3 inh set2 88 (no result: MITF TRPM1 inh)
CCN1CCN(C2=C(NS(=O)(=O)c3ccccc3)C(=O)c3ccccc3C2=O)CC1	MITF TRPM1 inh 67.2 (no result: LMP1 NFkB inh)
Cc1cc(C(=O)N/N=C2\CCCC(=O)C2)c(C)n1-c1ccccc1	TROY signal inh 74.9
O=C1C=C(Nc2ccccc2)C(=O)c2ccccc21	none
CN(C)S(=O)(=O)c1ccc(N2CCCC2)c(C(=O)NNC(=O)COc2cccc(F)c2)c1	none (no result: MITF TRPM1 inh)
O=c1[nH]c(-c2ccccn2)cc2ccccc12	TWEAK Fn14 block 79
COc1ccc(N2CCN(C(=O)CCC(=O)N3CCOc4ccc(Cl)cc43)CC2)cc1	none (no result: MITF TRPM1 inh)
Cc1c(/C=N/NC(=O)c2ccc(O)cc2)c2ccccn2c1C(=O)c1ccc(F)cc1	TWEAK Fn14 block 54
COc1ccccc1[C@@]1(C)ON(c2ccccc2C(F)(F)F)C1=O	Peg3 prom inh 77
O=C(CSCC(=O)N1CCCCC1)Nc1nc(-c2ccc(Cl)s2)cs1	TWEAK Fn14 block 69
O=C(c1ccccc1)N1CCN(c2ccc([N+](=O)[O-])c(NCc3cccnc3)c2)CC1	none
CC(Sc1nnc(Cc2ccccc2)o1)C(=O)Nc1ccccc1[N+](=O)[O-] (stereo not drawn)	none
Cc1ccc(C)c(S(=O)(=O)N2CCN(C(=O)c3cc(-c4cccs4)nn3-c3ccccc3)CC2)c1	TWEAK Fn14 block 64
COc1ccccc1CNC(=O)c1cc(-c2cc(F)ccc2OC(C)C)n[nH]1	none (no result: LMP1 NFkB inh, MITF TRPM1 inh)
O=C(NC(O)C(=O)c1ccccc1)c1ccc(F)cc1 (stereo not drawn)	none
O=C1C(NS(=O)(=O)c2cccs2)=C(N2CCOCC2)C(=O)c2ccccc21	none
CC1C(=O)N(Cc2cn(CCC3OCCO3)nn2)CCS(=O)(=O)N1Cc1ccc(-c2ccc(Cl)c(Cl)c2)cc1 (stereo not drawn)	TWEAK Fn14 block 56 (no result: MITF TRPM1 inh)
CCCCn1c(N)c(N(CCOC)C(=O)c2ccc(F)c(S(=O)(=O)N3CCOCC3)c2)c(=O)[nH]c1=O	none
OC(CNC1CCCCCC1)COc1cccc2ccccc12 (stereo not drawn)	Peg3 prom inh 92
CCc1nc2c(OCc3ccc(C(F)(F)F)cc3)cccn2c1N(C)C(=O)C(C)C	none (no result: LMP1 NFkB inh, MITF TRPM1 inh)
CCCCC(O)(c1ccc(OC)cc1)C(CN1CCOCC1)c1ccccc1 (stereo not drawn)	Peg3 prom inh 52
O=c1[nH]c(CSc2ccccn2)nc2c1oc1ccccc12	TWEAK Fn14 block 65
Nn1c(SCC(=O)Nc2ccccc2C(F)(F)F)nncc1=O	none
O=c1c(Cl)c2oc3ccccc3nc-2c2ccccc12	MITF TRPM1 inh 63.3
CC(C)(C)n1nnnc1C(c1ccc(C(F)(F)F)cc1)N(Cc1ccccc1)Cc1ccco1 (stereo not drawn)	Shn3 inh set2 88
C=CCn1c(SCC(=O)N2CCN(c3ccccc3)CC2)nnc1-c1ccco1	none
Cc1ccc2c(c1)c1nnc(SCC(=O)Nc3ccc(N(C)C)cc3)nc1n2CC(=O)O	none
COc1ccc(NC(=O)c2noc3c2CCC3)cc1	TWEAK Fn14 block 58
CCN(CC(=O)c1c(N)n(C)c(=O)n(C)c1=O)c1cccc2ccccc12	TWEAK Fn14 block 99, TROY signal inh 57
S=C(Nc1ccccc1Cl)NC1CCN(Cc2ccccc2)CC1	none
CCCCC1(Cc2ccc([N+](=O)[O-])cc2)C(=O)N(c2ccccc2)N(c2ccccc2)C1=O	Shn3 inh set2 91.9
CCN(CC)S(=O)(=O)c1cccc(-c2nc3n(n2)Cc2ccccc2-3)c1	none
O=C(CSc1nc2ccccc2o1)Nc1ccc(N2CCOCC2)c(Cl)c1	TROY signal inh 52
CC(C)CC(=O)Nc1ccc(-c2nc3ccccc3c(=O)[nH]2)cc1	TWEAK Fn14 block 60.8
COc1ccc(C(=O)C(CN2CCCC2)c2ccccc2)cc1 (stereo not drawn)	Peg3 prom inh 104, MITF TRPM1 inh 64
CCOC(=O)c1sc(NC(=O)Nc2cccc(Cl)c2)cc1C	TWEAK Fn14 block 75.0
